Experiment [1] is described as follows: qHTS assay to identify small molecule antagonists of the estrogen related receptor (ERR) signaling pathway from Tox21 library - cell viability counter screen (AID 1224834). Note: nearly all actives have a fitted effect of over 30% in size. Note: potency is the fitted concentration of half-maximal effect. In outline: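 Viability readout (CellTiter-Fluor fluorescence, 30 min at 37 C) multiplexed with the ERR assay; cells treated 17.5 h at 37 C with compounds delivered in DMSO.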
(In qHTS, concentration-response curves come from the screen itself.)

A short description of experiment [2]: qHTS assay to identify small molecule antagonists of the constitutive androstane receptor (CAR) signaling pathway - cell viability counter screen (AID 1224837). Note: nearly all actives have a fitted effect of over 45% in size. Note: potency is the fitted concentration of half-maximal effect. In a few lines:
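Fluorescence from CellTiter-Fluor served as the viability signal. Human hepatoma HepG2 cells stably bearing hCAR and CYP2B6-2.2kb received compound plus CITCO (50 nM final) for 23 hr.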

Experiment [3] concerns the target Nuclear receptor subfamily 1 group I member 3 (Homo sapiens) (UniProt Q14994). As to the kind of experiment: qHTS assay to identify small molecule antagonists of the constitutive androstane receptor (CAR) signaling pathway (AID 1224838).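 Note: HepG2 cells stably expressing hCAR with CYP2B6 luciferase reporter stimulated by CITCO; nearly all actives have a fitted effect of over 40% in size.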 Note: potency is the fitted concentration of half-maximal effect. In outline:
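Quantitative HTS in double-stable HepG2-CYP2B6-hCAR cells. After 4 h plating, cells get compound (15 concentrations) and CITCO at 50 nM final, incubate 24 h at 37 C, then ONE-Glo luminescence is read.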

The nature of experiment [4]: qHTS assay to identify small molecule antagonists of the estrogen related receptor signaling pathway with the pleiotropic PPARgamma coactivator (PGC) from Tox21 10K library - cell viability counter screen (AID 1224840; active = well fitted cell-killing curve with a large enough effect in the repeat runs, not every such curve was filed as active; note: nearly all actives have a fitted effect of over 40% in size; note: potency is the fitted concentration of half-maximal effect). In outline:
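Compounds in DMSO, alongside positive and negative controls, were pinned onto PGC/ERR cells (2,000 per well). Exposure lasted 17.5 hours at 37 C, followed by a 30-minute CellTiter-Fluor incubation and fluorescence reading.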

Experiment [5] in a line: qHTS assay to identify small molecule antagonists of the estrogen related receptor signaling pathway with the pleiotropic PPARgamma coactivator (PGC) from Tox21 10K library (AID 1224841; call rule not given here; note: actives are mostly falling curves and most rising ones were filed inactive; nearly all actives have a fitted effect of over 50% in size; note: potency is the fitted concentration of half-maximal effect). In a few lines:
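Compound exposure ran 18 hours at 37 C in PGC/ERR cells (2,000/well) that had first rested 6 hours in a 37 C/5% CO2 incubator. Luciferase activity was then detected with One-Glo after a 30-minute room-temperature step.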

Experiment [6] is described as follows: qHTS assay to identify small molecule agonists of the estrogen related receptor signaling pathway with the pleiotropic PPARgamma coactivator (PGC) from Tox21 10K library (AID 1224842). Note: nearly all actives have a fitted effect of over 15% in size. Note: potency is the fitted concentration of half-maximal effect. In outline:
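PGC/ERR reporter cell line, 2,000 cells per well, incubated 6 h at 37 C before 23 nL compound in DMSO was added. After 18 h at 37 C, One-Glo luminescence read following 30 min at room temperature.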

Experiment [7] is described as follows: qHTS assay to identify small molecule antagonists of the estrogen related receptor (ERR) signaling pathway from Tox21 library (AID 1224848). Note: nearly all actives have a fitted effect of over 50% in size. Note: potency is the fitted concentration of half-maximal effect. In outline:
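Luminescent reporter read-out (ONE-Glo) from NTP's ERR cell line after 18 h treatment at 37 C with DMSO-dissolved Tox21 compounds; cells pre-plated 6 h beforehand at 2,000 per well.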

Experiment [8] in a line: qHTS assay to identify small molecule agonists of the estrogen related receptor (ERR) signaling pathway from Tox21 library (AID 1224849; calls by dose curve; note: nearly all actives have a fitted effect of over 15% in size). The note with it: ERR reporter cell line, ONE-Glo luciferase, 18 h. In a few lines: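 We plated ERR reporter cells, waited 6 h, added compounds in DMSO by pin tool and incubated them 18 h at 37 C. ONE-Glo was then added and luminescence read after 30 min.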

Experiment [9] in a line: qHTS RealTime-Glo MT Cell Viability Assay in HepG2 cells - 24 hour (AID 1224867). Note: nearly all actives have a fitted effect of over 50% in size. Note: potency is the fitted concentration of half-maximal effect. In outline:
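Viability was tracked continuously by NanoLuc luminescence from prosubstrate reduced by living HepG2 cells, at successive time points over 40 h of compound exposure. Cells with reagent were preincubated 5 h at 37 °C before compound addition.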

The nature of experiment [10]: qHTS RealTime-Glo MT Cell Viability Assay in HEK293 cells - 32 hour (AID 1224868). Note: nearly all actives have a fitted effect of over 50% in size. Note: potency is the fitted concentration of half-maximal effect. In outline:
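Viability tracked continuously by luminescence as live cells reduce a prosubstrate for NanoLuc; HEK293 cells preincubated 5 h, compound-treated at 37 C, and read at 0, 8, 16, 24, 32 and 40 h.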

A short description of experiment [11]: A CellTox Green Cytotoxicity Assay to monitor cytotoxicity in HEK293 cells - 0 hour (AID 1224869). Note: nearly all actives have a fitted effect of over 50% in size. In outline:
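Each value comes from one timepoint of a single continuous run in which HEK293 cells with CellTox Green were exposed to compound for up to 40 h at 37 C, dye fluorescence rising with cell death.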

Experiment [12] can be described thus: qHTS RealTime-Glo MT Cell Viability Assay in HepG2 cells - 40 hour (AID 1224870). Note: nearly all actives have a fitted effect of over 50% in size. Note: potency is the fitted concentration of half-maximal effect. In a few lines: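 HepG2 cells (600/well) mixed with RealTime-Glo MT reagent, settled 5 h at 37 C/5% CO2 before compound addition. Nonlytic NanoLuc luminescence from viable-cell prosubstrate reduction read repeatedly during 40 h treatment at 37 C.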
The target of experiment [13] is Luciferin 4-monooxygenase (Photinus pyralis) (UniProt P08659). Description: qHTS assay to identify small molecule inhibitors of firefly luciferase (AID 1224835). Note: nearly all actives have a fitted effect of over 25% in size. In outline: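 Biochemical qHTS: compounds run as interplate titrations against purified firefly enzyme, with D-luciferin and ATP each at its KM concentration. Light output recorded by CCD imaging.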
A short description of experiment [14]: qHTS assay to identify small molecule agonists of the constitutive androstane receptor (CAR) signaling pathway - cell viability counter screen (AID 1224836). Note: nearly all actives have a fitted effect of over 45% in size. In a few lines:
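HepG2 cells stably carrying hCAR and a CYP2B6-2.2kb reporter; 15-concentration compounds plus PK11195 (final 0.75 uM), 23 hr at 37 C/5% CO2. Viability read by CellTiter-Fluor fluorescence.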

Experiment [15] is described as follows: qHTS assay to identify small molecule agonists of the hypoxia (HIF-1) signaling pathway - cell viability counter screen (AID 1224844; calls by dose curve; note: nearly all actives have a fitted effect of over 50% in size). In a few lines: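 Luminescent ATP content (CellTiter-Glo, 30 min, room temperature) served as the viability measure in HRE-bla ME-180 cells exposed to compounds for 17 hrs in low-serum medium (0.5% dialyzed FBS).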
Experiment [16] is described as follows: qHTS assay to identify small molecule agonists of H2AX (AID 1224845; active = well fitted activation curve with a large enough effect in the signal ratio in the repeat runs, not every such curve was filed as active; the % refers to the signal ratio). In outline: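 Wild-type CHO-K1 cells, plated overnight, exposed 3hr at 37C to 15 concentrations (0.76% DMSO final). Lysed, then HTRF anti-pH2AX (S139) cryptate and anti-H2AX-d2 antibodies, 24 hr room temperature; 665/620 nm emission read.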
The nature of experiment [17]: qHTS assay to identify small molecule agonists of the hypoxia (HIF-1) signaling pathway (AID 1224846; active = well fitted activation curve with a large enough effect in the signal ratio in the repeat runs, not every such curve was filed as active; the % refers to the signal ratio). In a few lines: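 Measured by blue/green FRET after loading CCF4-AM: beta-lactamase expressed from a hypoxia response element in ME-180 cells. Test agents were delivered in DMSO and left 17 hrs; cells had been plated 5 hrs earlier in low-serum (0.5% dialyzed FBS) medium.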

Experiment [18] is described as follows: qHTS assay to identify small molecule agonists of H2AX - cell viability counter screen (AID 1224847; calls by dose curve; note: top concentration of the series differs between compounds; nearly all actives have a fitted effect of over 30% in size). In a few lines: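 CHO-K1 cells plated overnight at 37C, then exposed 3 h at 37C to compounds at 15 concentrations (0.76% DMSO final). Viability by CellTiter-Glo luminescence after 30 min at room temperature.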
Experiment [19] addresses Thyrotropin receptor (Homo sapiens) (UniProt P16473). Description: qHTS assay to identify small molecule agonists of the thyroid stimulating hormone receptor (TSHR) signaling pathway (AID 1224843; calls by dose curve; note: nearly all actives have a fitted effect of over 45% in size). In a few lines:
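Steps: seed 800 TSHR-HEK293 cells per well; add test compound and hold 30 min at ambient temperature; dispense cAMP-d2 then anti-cAMP cryptate; incubate 1 h at ambient; measure fluorescence intensity.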

Where “and” joins values, the source holds several entries; their conditions need not be identical. Identical values can stand only once. Unmarked numbers belong to inactive results. Results filed as inconclusive are left out. Calls of active or inactive are those of the source. Unless noted, calls come from the whole dose curve; as a rule, active = well fitted curve in the direction sought with a large enough effect in the repeat runs; inconclusive = weak or mixed curves; inactive = no such curve, though single readings can be large; an effect the other way counts as inactive or inconclusive.
% is set by controls: 0 for no effect and ±100 for the full control effect.

Chain of Luciferin 4-monooxygenase (Photinus pyralis) (P08659 whole entry, looked up): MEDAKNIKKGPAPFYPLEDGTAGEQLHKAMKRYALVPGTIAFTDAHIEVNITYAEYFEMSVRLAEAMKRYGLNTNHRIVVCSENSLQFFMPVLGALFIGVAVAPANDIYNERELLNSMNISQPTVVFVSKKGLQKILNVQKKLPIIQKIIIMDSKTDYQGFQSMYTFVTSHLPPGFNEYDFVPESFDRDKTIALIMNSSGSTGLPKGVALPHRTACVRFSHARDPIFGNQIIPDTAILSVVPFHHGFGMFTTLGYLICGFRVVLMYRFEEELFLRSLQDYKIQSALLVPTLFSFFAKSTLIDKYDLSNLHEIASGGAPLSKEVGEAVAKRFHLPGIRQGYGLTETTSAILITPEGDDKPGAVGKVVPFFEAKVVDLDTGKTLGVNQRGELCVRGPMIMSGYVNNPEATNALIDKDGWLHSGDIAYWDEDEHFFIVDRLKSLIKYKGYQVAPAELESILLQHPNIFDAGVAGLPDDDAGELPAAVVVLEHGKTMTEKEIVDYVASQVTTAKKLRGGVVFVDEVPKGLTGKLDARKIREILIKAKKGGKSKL
Chain of Nuclear receptor subfamily 1 group I member 3 (Homo sapiens) (Q14994 whole entry, looked up): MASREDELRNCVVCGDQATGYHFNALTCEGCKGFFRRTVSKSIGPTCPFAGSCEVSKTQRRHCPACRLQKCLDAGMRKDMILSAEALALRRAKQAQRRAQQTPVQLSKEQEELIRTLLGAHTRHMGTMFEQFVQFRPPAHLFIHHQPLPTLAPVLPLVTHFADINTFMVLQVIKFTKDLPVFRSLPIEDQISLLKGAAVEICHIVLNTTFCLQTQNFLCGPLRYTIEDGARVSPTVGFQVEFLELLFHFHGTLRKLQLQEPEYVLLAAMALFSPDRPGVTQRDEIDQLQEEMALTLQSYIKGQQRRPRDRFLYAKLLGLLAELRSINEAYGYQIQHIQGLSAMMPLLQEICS
Chain of Thyrotropin receptor (Homo sapiens) (P16473 whole entry, looked up): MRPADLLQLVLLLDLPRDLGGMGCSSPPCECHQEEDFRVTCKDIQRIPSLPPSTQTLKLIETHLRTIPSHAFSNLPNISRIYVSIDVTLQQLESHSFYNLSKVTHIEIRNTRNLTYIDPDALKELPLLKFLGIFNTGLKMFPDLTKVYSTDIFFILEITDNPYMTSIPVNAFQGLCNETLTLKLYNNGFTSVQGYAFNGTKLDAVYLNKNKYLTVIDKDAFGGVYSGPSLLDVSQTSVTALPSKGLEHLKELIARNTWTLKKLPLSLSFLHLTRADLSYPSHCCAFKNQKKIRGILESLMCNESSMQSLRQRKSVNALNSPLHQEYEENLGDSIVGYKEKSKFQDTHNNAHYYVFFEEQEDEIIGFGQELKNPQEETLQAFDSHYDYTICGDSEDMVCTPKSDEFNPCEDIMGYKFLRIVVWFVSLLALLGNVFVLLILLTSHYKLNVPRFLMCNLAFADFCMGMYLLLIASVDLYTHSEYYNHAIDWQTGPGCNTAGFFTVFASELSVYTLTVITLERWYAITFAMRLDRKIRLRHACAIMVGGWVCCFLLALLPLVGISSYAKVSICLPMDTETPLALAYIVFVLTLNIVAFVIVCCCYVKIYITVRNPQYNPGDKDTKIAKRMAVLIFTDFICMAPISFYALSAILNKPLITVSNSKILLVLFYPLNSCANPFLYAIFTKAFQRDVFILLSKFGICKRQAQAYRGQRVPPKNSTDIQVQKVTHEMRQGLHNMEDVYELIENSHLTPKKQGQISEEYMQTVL

On to `CN(C)c1ccc(N=O)cc1`, for which the Potency in [1] was 27.4 µM (active) and 48.6 µM (active); in experiment [2] it was 30.7 µM (active) and 27.3 µM (active); in experiment [3], 43.4 µM (active) and 43.3 µM (active); in [4] it was 19.4 µM (active) and 30.6 µM (active); in experiment [6] it was 9.72 µM (active) and 8.63 µM (active); in experiment [9], 55.1 µM (active) and 38.9 µM (active). Moreover, the Potency in [10] was 15.5 µM (active) and 21.9 µM (active); in experiment [12], 34.7 µM (active). Further, the Potency entry in [5], in [7] and in experiment [11] was “inactive” in each case. Also, the activity change, positive = activation in experiment [8] (at 92.4 µM (top of the series)) was -55.7% (active) and -48.2% (active).
Regarding `C=CCOC(=O)C(C)(C)OC(=O)c1cc(-n2c(=O)cc(C(F)(F)F)n(C)c2=O)ccc1Cl`, the Potency entry in experiment [13], in experiment [14], in experiment [2], in experiment [3], in [4] and in experiment [6] was “inactive” each time. Also, the Potency result in experiment [15], in experiment [16], in experiment [18], in experiment [9] and in [12] was “inactive” throughout. For the same molecule, in experiment [17], the molecule was classed as inactive. Also, in experiment [7], the Potency is 26.8 µM (active). For the same molecule, the activity change, positive = activation in [8] (at 92.4 µM (top of the series)) was -42.4%.
Turning to `COC(=O)C1(O)c2ccccc2-c2ccccc21`, the Potency entry in experiment [1], in [2], in [19], in experiment [15], in experiment [16] and in experiment [18] was “inactive” each time. The Potency result in experiment [9], in [10], in experiment [11] and in experiment [12] was “inactive” throughout. For the same molecule, the molecule was classed as inactive in experiment [17].
With `CCOC(=O)c1cn2nc(OP(=S)(OCC)OCC)cc2nc1C`, the Potency result in experiment [13], in experiment [14], in [4], in experiment [6], in [15] and in [16] was “inactive” each time. The Potency entry in [9] and in [12] was “inactive” in each case. Moreover, the Potency in experiment [5] is 43.3 µM (active); in experiment [7] it was 34.4 µM (active); in experiment [10], 13.8 µM (active). For the same molecule, the activity change, positive = activation in [8] (at 92.4 µM (top of the series)) was -40.1%.
Regarding `COC1=CC(=O)O[C@@H](/C=C/c2ccc3c(c2)OCO3)C1`, the Potency result in [1], in experiment [14], in experiment [4], in experiment [6], in [19] and in [15] was “inactive” throughout. The Potency result in experiment [16], in experiment [18], in [9], in [10], in experiment [11] and in [12] was “inactive” throughout. For the same molecule, the Potency in experiment [5] was 18.5 µM (active); in experiment [7] it was 20.8 µM (active). Also, in [17], the molecule was classed as inactive. Further, in [8] (at 92.4 µM (top of the series)), the activity change, positive = activation was -47.8%.
With `COc1ccc(C(=O)c2c(C)n(CCN3CCOCC3)c3ccccc23)cc1`, the Potency result in experiment [13], in experiment [14], in experiment [2], in experiment [4], in [5] and in [6] was “inactive” throughout. Further, the Potency result in [18], in experiment [9], in [11] and in experiment [12] was “inactive” throughout. The outcome in [17] was inactive. Further, the activity change, positive = activation in experiment [8] (at 42.5 µM (top of the series)) is -28.1%.

The values above are taken from PubChem BioAssay (Tox21).
